Pf growth 96h – P. falciparum growth inhibition at 96 hour, primary screen for plastid delayed-death inhibitors; P. falciparum luciferase reporter growth, 96 h; Potency, µM (doses to about 28.7 µM), inactives show at the top dose activity change, negative = inhibition, usual class: inhibitors; actives 6.9% (n = 320,000); AID 504834; further: potency means the concentration at half of the fitted maximal effect; on the % scale 0 is the no-effect control and ±100 the full control effect
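Plates of compound plus infected erythrocytes (2% hematocrit, 0.05% parasitemia final) incubate 96 hours, 37 C, 5% CO2. Detection reagent added; reduced luminescence from the parasites' luciferase reporter flags inhibition.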
Sm TGR inh – blocks Schistosoma mansoni thioredoxin glutathione reductase; Q962Y6; purified TGR, DTNB reduction, TNB absorbance 405 nm; Potency, µM (highest dose often 114 µM), for the others: at the top dose activity change, negative = inhibition, actives largely listed as inhibitors; actives 3% (n = 360,000); further: potency means the concentration at half of the fitted maximal effect; on the % scale 0 is the no-effect control and ±100 the full control effect; nearly all actives have a fitted effect of over 60% in size
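First, TGR (20 nM dispensed) and NADPH were mixed with compound. Second, a 15 min room-temperature incubation followed. Third, further NADPH and then DTNB were added to start the reaction. Finally, TNB absorbance was monitored kinetically.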
HCMV inh – human cytomegalovirus inhibition. HFF cells, HCMV-luciferase reporter, 72 h; hits give low values. activity change, negative = inhibition, % at 57.5 µM. actives 4.5% (n = 410,000); in the data active means activity change below about -60%; inconclusive means no clear call, values can overlap the other calls; inactive means above about -39%; further: on the % scale 0 is the no-effect control and ±100 the full control effect
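Steps: HFFs plated, 16 h 37C; compounds added; HCMV-luciferase added to MOI 1 PFU/cell; 72 h 37C; OneGlo reagent, 5 min room temperature; luminescence read, normalized to controls.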
HCV inh – HCV inhibition. Huh7.5.1 HCVcc-Cre infection, luciferase reporter, 44 h. Potency, µM (highest dose often 41.8 µM), for inactives: top-dose activity change, negative = inhibition, actives largely listed as inhibitors. actives 3.4% (n = 340,000). AID 651820; further: potency means the concentration at half of the fitted maximal effect; on the % scale 0 is the no-effect control and ±100 the full control effect
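Reporter virus HCVcc-Cre (~0.5 moi) infects cells exposed to compound; seeding density 1,000 cells/well with 4 h settling beforehand. Luminescence, 15 sec read, taken 44 h post-infection following a 15 min RT substrate incubation.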
Pf growth 48h – inhibits P. falciparum growth in the first generation, 48 h; P. falciparum luciferase growth in erythrocytes, 48 h; Potency, µM (titrated, usually from 28.7 µM), for the others: top-dose activity change, negative = inhibition, actives largely listed as inhibitors; actives 5.9% (n = 310,000); AID 504832; further: potency means the concentration at half of the fitted maximal effect; on the % scale 0 is the no-effect control and ±100 the full control effect
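Erythrocytes infected with P. falciparum carrying an integrated firefly luciferase reporter (2% hematocrit, 0.1% parasitemia final) were exposed to compounds in RPMI 1640 with 0.5% Albumax at 37 C, 5% CO2. Growth inhibition was scored as reduced luminescence.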
SARS PLP yeast – blocks SARS-CoV papain-like protease in a yeast assay; S. cerevisiae expressing SARS-CoV PLpro, growth rescue; actives 0.19% (n = 330,000); Potency, µM (series often up to 32.9 µM), for inactives: at the highest dose activity, positive = growth rescue, most hits filed as activators; calls by dose curve; further: potency means the concentration at half of the fitted maximal effect; 0% is about no effect; nearly all actives have a fitted effect of over 55% in size
* hit, by the source's call; u = inconclusive; x = no result given; [ ] = another dose, or the depositor's remark. Compounds with a hit are over-represented: about 15% of the library has one in this group of screens. Unless noted, the call rests on the fitted dose curve; in most records, active means well fitted curve in the direction sought with a large enough effect; inconclusive means small, poorly fitted or top-dose-only effect, or another doubt; inactive means no such curve, though single readings can be large; an effect the other way counts as inactive or inconclusive.

SMILES	Pf growth 96h	Sm TGR inh	HCMV inh	HCV inh	Pf growth 48h	SARS PLP yeast
Cc1ccccc1NC(=O)c1ccc(N(Cc2ccccc2)S(C)(=O)=O)cc1	x	-1%	u	x	x	x
CC[n+]1c(/C=C(\C)SC)sc2ccccc21	u	2%	-31	u	0.29µM*	-2%
COc1ccc2[nH]c(C(=O)O)c(NS(=O)(=O)c3ccc(C)cc3C)c2c1	3%	0%	16	20%	20%	u
CCN(CC)CC(C)CNC(=O)CN1C(=O)CSc2ccc(S(=O)(=O)N3CCOCC3)cc21 (configuration not stated)	13µM*	3%	9	4%	-8%	8%
CCCN(C(=O)COC(=O)CC1CCCCC1)c1c(N)n(Cc2ccccc2)c(=O)[nH]c1=O	u	-3%	-14	9%	8.3µM*	3%
CCOC(=O)c1c(C)nc(C)c2c(=O)oc3ccccc3c12	0%	-2%	-12	-11%	68%	0%
Cc1ccc2c(C)c(C(=O)N(Cc3ccc(N(C)C)cc3)Cc3ccco3)oc2c1C	x	3%	-1	x	x	x
COc1cccc(NC(=O)C(NCCC(C)C)c2ccccc2)c1 (configuration not stated)	u	-30%	-7	-20%	x	-7%
Cc1cccc(NC(=O)c2ccc(S(=O)(=O)N3CCCCC3C)cc2)n1 (configuration not stated)	x	x	-32	u	x	x
CCc1noc(C)c1C(=O)NNC(=O)COc1ccc(Br)cc1	32%	-13%	-4	5%	u	-6%
Fc1ccc(/C=N/Nc2ncnc3nc[nH]c23)cc1F	9.3µM*	2%	101	1%[8.37 µM]	u	1%
CC(=O)Nc1ccc(NC(=O)c2cccc(-c3cc4ccccc4oc3=O)c2)cc1	87%	-2%	73	u	53%	2%
Cc1ccc(NC(=O)CN2C(=O)C(c3ccc(F)cc3)=NC23CCCCC3)c(C)c1	x	-4%	-35	x	x	x
CCn1cc(CNC(=O)c2cc(COc3ccc(F)cc3F)on2)cn1	-3%	0%	u	u	-2%	-1%
Cc1cc(N2CCOCC2)nc(SCC(=O)c2ccc(Cl)cc2)n1	u	-28%	-21	-24%	u	5%
O=C(OCCc1cc2ccccc2c(=O)o1)c1ccc(C(F)(F)F)cc1	25%	-14%	-1	-12%	22%	-28%
CC(OC(=O)c1cccc(-n2cnnn2)c1)C(=O)Nc1cccc(Cl)c1 (configuration not stated)	7%	8%	-27	8.9µM*	-14%	1%
Cn1c(CSCc2ccc(Cl)c(Cl)c2)n[nH]c1=S	-12%	-14%	-67*	-1%	7%	-4%
Cc1ccc2nc(-c3ccc(Cl)cc3)c(Cc3ccccn3)n2c1	x	x	4	x	x	x
CCN(CC)C(=O)c1cccc(-c2csc(C(O)c3ccc(F)c(OC)c3)n2)c1 (configuration not stated)	x	x	-62*	x	x	x
C=CCN1CC(COc2ccc(OC)cc2)OCCS1(=O)=O (configuration not stated)	x	x	-8	x	x	x
COc1ccc(-c2cc(C(=O)NCC3CCCO3)c3ccccc3n2)c(OC)c1 (configuration not stated)	u	0%	11	-30%	-53%	-3%
Cc1cccc(OCCC(=O)Nc2ccc(C)c(S(=O)(=O)N3CCOCC3)c2)c1	x	x	5	13µM*	x	-1%
Cc1ccc(N2CC(C(=O)Nc3nccs3)CC2=O)cc1Cl (configuration not stated)	-18%	2%	-91*	u	x	-19%
Cc1ccc(NC(=S)N2CCC(c3nc4ccccc4s3)CC2)cc1C	99%	0%	-90*	-33%	4%	5%
Cc1ccc(COC(=O)c2cc(S(=O)(=O)N3CCOCC3)ccc2C)cc1	13µM*	-9%	-12	u	9.3µM*	-8%
CSCCC(NC(=O)c1ccc([N+](=O)[O-])cc1Cl)C(=O)OCC(=O)C12CC3CC(CC(C3)C1)C2 (configuration not stated)	-1%	1%	-18	u	-4%	-4%
CN(CC(=O)Nc1ccc(Cl)cc1)C(=O)CNC(=O)c1ccc(Br)o1	31%	-3%	1	-9%	-11%	-7%
